Common to all, as to assay: DAPPL (digital affinity profiling via proximity ligation, sequencing); 10 mM Tris-HCl pH 7.5, 50 mM NaCl, 1 mM DTT, 4% glycerol, room temperature, 30 min; GST-TFs on glutathione beads, 16-mer random dsDNA library, 0.1% formaldehyde crosslink after washing; high values mean tight binding
Holding throughout (conditions): protein: recombinant; tags: N-terminal GST; dsDNA, one strand shown

The target of one experiment is T1, FLI1 (Homo sapiens, UniProt Q01543 1-452).
T1 sequence: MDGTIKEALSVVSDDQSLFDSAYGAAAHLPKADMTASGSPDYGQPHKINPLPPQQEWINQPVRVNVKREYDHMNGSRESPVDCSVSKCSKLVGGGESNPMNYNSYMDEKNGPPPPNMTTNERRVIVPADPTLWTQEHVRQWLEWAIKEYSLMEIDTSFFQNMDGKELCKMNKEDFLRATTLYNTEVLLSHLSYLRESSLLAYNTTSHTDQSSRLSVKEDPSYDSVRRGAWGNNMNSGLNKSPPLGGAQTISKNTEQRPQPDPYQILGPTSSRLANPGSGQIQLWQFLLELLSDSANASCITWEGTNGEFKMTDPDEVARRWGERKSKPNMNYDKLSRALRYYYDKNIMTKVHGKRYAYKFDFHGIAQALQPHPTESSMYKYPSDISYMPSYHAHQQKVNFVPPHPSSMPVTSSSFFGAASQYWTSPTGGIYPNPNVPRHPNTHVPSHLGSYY
The method in brief:
(§1)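 Pools were built from human transcription factors expressed in yeast as GST fusions, captured on glutathione beads and DNA-barcoded, along with a tag-only sample. Incubation with 200 nmole of a 16-mer random double-stranded DNA library lasted 30 min at room temperature in Tris/NaCl/DTT/glycerol buffer, and was followed by washing, 0.1% formaldehyde crosslinking, proximity ligation, PCR amplification and Illumina NextSeq500 sequencing. Binding signal is the quotient of each hexamer's read frequency for a factor and its frequency for the tag-only sample.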

Another experiment has as its target T2, ELK1 (Homo sapiens, UniProt P19419 1-428).
T2 sequence: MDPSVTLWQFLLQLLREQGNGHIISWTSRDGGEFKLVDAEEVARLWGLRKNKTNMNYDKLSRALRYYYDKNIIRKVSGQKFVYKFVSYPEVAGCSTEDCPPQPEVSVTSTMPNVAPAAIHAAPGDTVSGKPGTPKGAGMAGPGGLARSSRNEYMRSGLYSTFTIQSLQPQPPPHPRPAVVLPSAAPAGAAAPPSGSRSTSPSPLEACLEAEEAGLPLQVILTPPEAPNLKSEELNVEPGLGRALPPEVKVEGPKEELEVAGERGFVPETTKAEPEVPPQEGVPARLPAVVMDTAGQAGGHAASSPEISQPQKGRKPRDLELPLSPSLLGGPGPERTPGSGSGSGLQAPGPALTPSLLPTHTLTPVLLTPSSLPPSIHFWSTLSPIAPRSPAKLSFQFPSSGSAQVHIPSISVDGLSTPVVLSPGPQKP
Summed up: as §1

The target of the next experiment is T3, GABPA (Homo sapiens, UniProt Q06546 1-454).
T3 sequence: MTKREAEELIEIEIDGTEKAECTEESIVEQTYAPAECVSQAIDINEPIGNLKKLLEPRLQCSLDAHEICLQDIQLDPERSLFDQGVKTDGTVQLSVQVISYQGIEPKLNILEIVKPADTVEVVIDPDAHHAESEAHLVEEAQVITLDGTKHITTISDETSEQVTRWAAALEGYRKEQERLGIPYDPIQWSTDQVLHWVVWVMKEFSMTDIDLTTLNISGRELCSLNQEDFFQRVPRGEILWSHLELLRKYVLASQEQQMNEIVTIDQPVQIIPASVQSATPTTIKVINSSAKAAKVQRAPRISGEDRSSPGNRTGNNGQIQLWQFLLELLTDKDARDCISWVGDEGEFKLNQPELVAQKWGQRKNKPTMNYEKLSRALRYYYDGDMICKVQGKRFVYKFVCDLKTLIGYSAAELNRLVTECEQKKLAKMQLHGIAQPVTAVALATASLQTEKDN
The method in brief:
as §1

A further experiment addresses T4, ERG (Homo sapiens, UniProt P11308 1-479).
T4 sequence: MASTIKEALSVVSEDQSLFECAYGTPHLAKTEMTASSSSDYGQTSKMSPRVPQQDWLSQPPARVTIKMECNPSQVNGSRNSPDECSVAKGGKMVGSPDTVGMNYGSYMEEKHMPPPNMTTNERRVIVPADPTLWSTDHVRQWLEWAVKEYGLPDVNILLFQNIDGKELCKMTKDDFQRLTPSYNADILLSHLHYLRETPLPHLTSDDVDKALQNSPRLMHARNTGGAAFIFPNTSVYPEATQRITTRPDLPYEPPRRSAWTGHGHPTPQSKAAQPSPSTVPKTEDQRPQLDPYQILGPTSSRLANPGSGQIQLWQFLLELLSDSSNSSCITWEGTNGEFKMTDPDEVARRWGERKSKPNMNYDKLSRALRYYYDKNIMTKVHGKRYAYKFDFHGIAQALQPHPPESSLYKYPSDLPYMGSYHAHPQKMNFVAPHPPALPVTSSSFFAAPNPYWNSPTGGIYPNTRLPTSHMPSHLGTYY
The method in brief:
as §1

The target of the next experiment is ELF1 (Homo sapiens, UniProt P32519 1-619). Summed up: as §1
Another experiment has as its target T5, EHF (Homo sapiens, UniProt Q9NZC4 1-300).
T5 sequence: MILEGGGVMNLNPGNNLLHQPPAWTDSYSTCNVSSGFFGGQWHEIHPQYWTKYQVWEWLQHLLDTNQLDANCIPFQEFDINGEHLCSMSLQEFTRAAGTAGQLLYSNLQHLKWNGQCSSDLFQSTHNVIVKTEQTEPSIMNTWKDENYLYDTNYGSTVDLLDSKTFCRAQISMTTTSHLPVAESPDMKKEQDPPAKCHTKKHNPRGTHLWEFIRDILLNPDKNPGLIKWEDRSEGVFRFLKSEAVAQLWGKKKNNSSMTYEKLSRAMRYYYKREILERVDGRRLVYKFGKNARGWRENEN
The method in brief:
as §1

A further experiment concerns the target SPI1 (Homo sapiens, UniProt P17947 1-270). Summed up: as §1
The target in the next experiment is SPIB (Homo sapiens, UniProt Q01892 1-262). The method in brief:
as §1

A further experiment addresses T6, ELK3 (Homo sapiens, UniProt P41970 1-407).
T6 sequence: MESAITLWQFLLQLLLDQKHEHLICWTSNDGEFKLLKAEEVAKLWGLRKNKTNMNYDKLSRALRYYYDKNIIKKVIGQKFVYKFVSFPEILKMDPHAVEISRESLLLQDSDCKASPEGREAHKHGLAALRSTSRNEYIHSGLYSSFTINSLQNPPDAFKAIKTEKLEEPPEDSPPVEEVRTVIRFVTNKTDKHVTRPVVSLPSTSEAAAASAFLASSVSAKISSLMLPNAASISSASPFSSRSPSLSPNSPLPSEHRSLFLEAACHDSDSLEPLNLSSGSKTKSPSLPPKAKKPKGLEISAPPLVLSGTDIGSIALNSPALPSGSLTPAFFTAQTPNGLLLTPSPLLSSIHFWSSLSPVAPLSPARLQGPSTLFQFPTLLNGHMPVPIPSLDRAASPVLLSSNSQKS
The method in brief: as §1

Sequence of ELF1 (P32519 whole entry): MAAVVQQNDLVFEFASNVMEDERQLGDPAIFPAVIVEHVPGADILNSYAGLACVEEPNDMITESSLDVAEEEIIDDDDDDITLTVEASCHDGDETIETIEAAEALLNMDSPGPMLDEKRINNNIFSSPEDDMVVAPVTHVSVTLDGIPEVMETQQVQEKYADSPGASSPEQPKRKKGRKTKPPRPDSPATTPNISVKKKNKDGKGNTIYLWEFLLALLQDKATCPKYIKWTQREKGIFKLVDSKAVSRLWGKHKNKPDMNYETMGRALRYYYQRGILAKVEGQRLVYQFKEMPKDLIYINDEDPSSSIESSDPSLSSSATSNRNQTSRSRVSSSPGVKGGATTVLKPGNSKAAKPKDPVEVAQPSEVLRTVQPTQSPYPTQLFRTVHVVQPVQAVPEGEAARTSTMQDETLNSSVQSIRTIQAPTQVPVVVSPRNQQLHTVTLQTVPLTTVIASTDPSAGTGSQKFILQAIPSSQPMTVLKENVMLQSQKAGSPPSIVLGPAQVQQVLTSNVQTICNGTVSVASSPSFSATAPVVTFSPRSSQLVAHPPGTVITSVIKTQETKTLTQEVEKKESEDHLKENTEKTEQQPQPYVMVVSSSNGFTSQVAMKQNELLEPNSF
Sequence of SPIB (Q01892 whole entry): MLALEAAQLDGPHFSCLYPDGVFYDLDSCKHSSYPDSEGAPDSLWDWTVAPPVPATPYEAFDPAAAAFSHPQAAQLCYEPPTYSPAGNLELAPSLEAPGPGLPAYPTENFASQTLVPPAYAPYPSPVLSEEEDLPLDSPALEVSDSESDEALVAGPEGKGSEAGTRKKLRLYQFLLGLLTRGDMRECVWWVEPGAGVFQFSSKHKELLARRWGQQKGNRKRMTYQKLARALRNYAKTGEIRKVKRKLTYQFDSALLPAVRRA

As for CACGCT, the binding signal was 1.42 fold enrichment (6-mer frequency, TF over GST control) in the experiment with FLI1; 1.36 fold enrichment (6-mer frequency, TF over GST control) in the experiment with ELK1; 1.36 fold enrichment (6-mer frequency, TF over GST control) with GABPA; 1.4 fold enrichment (6-mer frequency, TF over GST control) in the experiment with ERG; 1.34 fold enrichment (6-mer frequency, TF over GST control) with ELF1; 1.44 fold enrichment (6-mer frequency, TF over GST control) with EHF. Further, the binding signal with SPI1 was 1.33 fold enrichment (6-mer frequency, TF over GST control); with SPIB, 1.37 fold enrichment (6-mer frequency, TF over GST control); with ELK3, 1.35 fold enrichment (6-mer frequency, TF over GST control).
As to TTTTAT, the binding signal in the experiment with FLI1 was 1.4 fold enrichment (6-mer frequency, TF over GST control); in the experiment with ELK1, 1.16 fold enrichment (6-mer frequency, TF over GST control); in the experiment with GABPA, 1.42 fold enrichment (6-mer frequency, TF over GST control); with ERG it was 1.3 fold enrichment (6-mer frequency, TF over GST control); with ELF1 it was 1.17 fold enrichment (6-mer frequency, TF over GST control); with EHF, 1.44 fold enrichment (6-mer frequency, TF over GST control). Besides, the binding signal with SPI1 is 1.44 fold enrichment (6-mer frequency, TF over GST control); in the experiment with SPIB, 1.37 fold enrichment (6-mer frequency, TF over GST control); in the experiment with ELK3 it was 1.34 fold enrichment (6-mer frequency, TF over GST control).
As to GTTCTA, the binding signal in the experiment with FLI1 is 1.16 fold enrichment (6-mer frequency, TF over GST control); in the experiment with ELK1, 1.28 fold enrichment (6-mer frequency, TF over GST control); with GABPA, 1.22 fold enrichment (6-mer frequency, TF over GST control); with ERG it was 1.24 fold enrichment (6-mer frequency, TF over GST control); with ELF1, 1.31 fold enrichment (6-mer frequency, TF over GST control); with EHF, 1.12 fold enrichment (6-mer frequency, TF over GST control). Also, the binding signal with SPI1 is 1.12 fold enrichment (6-mer frequency, TF over GST control); in the experiment with SPIB, 1.32 fold enrichment (6-mer frequency, TF over GST control); in the experiment with ELK3, 1.23 fold enrichment (6-mer frequency, TF over GST control).
Take CCGATA: the binding signal is 1.16 fold enrichment (6-mer frequency, TF over GST control) with FLI1; 1.13 fold enrichment (6-mer frequency, TF over GST control) with ELK1; 1.14 fold enrichment (6-mer frequency, TF over GST control) in the experiment with GABPA; 1.14 fold enrichment (6-mer frequency, TF over GST control) in the experiment with ERG; 1.17 fold enrichment (6-mer frequency, TF over GST control) with ELF1; 1.18 fold enrichment (6-mer frequency, TF over GST control) with EHF. Further, the binding signal in the experiment with SPI1 is 1.09 fold enrichment (6-mer frequency, TF over GST control); in the experiment with SPIB, 1.03 fold enrichment (6-mer frequency, TF over GST control); with ELK3 it was 1.14 fold enrichment (6-mer frequency, TF over GST control).
CGCTTT: the binding signal in the experiment with FLI1 was 1.31 fold enrichment (6-mer frequency, TF over GST control); with ELK1, 1.1 fold enrichment (6-mer frequency, TF over GST control); with GABPA it was 1.32 fold enrichment (6-mer frequency, TF over GST control); with ERG it was 1.15 fold enrichment (6-mer frequency, TF over GST control); with ELF1 it was 1.18 fold enrichment (6-mer frequency, TF over GST control); with EHF, 1.19 fold enrichment (6-mer frequency, TF over GST control). Moreover, the binding signal with SPI1 was 1.59 fold enrichment (6-mer frequency, TF over GST control); with SPIB it was 1.4 fold enrichment (6-mer frequency, TF over GST control); with ELK3 it was 1.31 fold enrichment (6-mer frequency, TF over GST control).
TTATAT: the binding signal is 1.26 fold enrichment (6-mer frequency, TF over GST control) with FLI1; 1.42 fold enrichment (6-mer frequency, TF over GST control) with ELK1; 1.39 fold enrichment (6-mer frequency, TF over GST control) with GABPA; 1.4 fold enrichment (6-mer frequency, TF over GST control) with ERG; 1.34 fold enrichment (6-mer frequency, TF over GST control) with ELF1; 1.41 fold enrichment (6-mer frequency, TF over GST control) with EHF. Besides, the binding signal with SPI1 is 1.32 fold enrichment (6-mer frequency, TF over GST control); with SPIB, 1.51 fold enrichment (6-mer frequency, TF over GST control); in the experiment with ELK3, 1.18 fold enrichment (6-mer frequency, TF over GST control).
As for CGACAA, the binding signal with FLI1 was 1.17 fold enrichment (6-mer frequency, TF over GST control); with ELK1, 1.09 fold enrichment (6-mer frequency, TF over GST control); in the experiment with GABPA it was 1.26 fold enrichment (6-mer frequency, TF over GST control); with ERG, 1.17 fold enrichment (6-mer frequency, TF over GST control); with ELF1, 1.21 fold enrichment (6-mer frequency, TF over GST control); with EHF it was 1.24 fold enrichment (6-mer frequency, TF over GST control). In addition, the binding signal in the experiment with SPI1 is 1.12 fold enrichment (6-mer frequency, TF over GST control); in the experiment with SPIB, 1.2 fold enrichment (6-mer frequency, TF over GST control); with ELK3 it was 1.07 fold enrichment (6-mer frequency, TF over GST control).
With CTAGCA, the binding signal with FLI1 is 1.28 fold enrichment (6-mer frequency, TF over GST control); in the experiment with ELK1, 1.26 fold enrichment (6-mer frequency, TF over GST control); with GABPA it was 1.2 fold enrichment (6-mer frequency, TF over GST control); in the experiment with ERG, 1.18 fold enrichment (6-mer frequency, TF over GST control); in the experiment with ELF1, 1.26 fold enrichment (6-mer frequency, TF over GST control); in the experiment with EHF it was 1.23 fold enrichment (6-mer frequency, TF over GST control). The binding signal in the experiment with SPI1 is 1.14 fold enrichment (6-mer frequency, TF over GST control); with SPIB, 1.24 fold enrichment (6-mer frequency, TF over GST control); in the experiment with ELK3, 1.33 fold enrichment (6-mer frequency, TF over GST control).

The values are drawn from PMC7862700, “An all-to-all approach to the identification of sequence-specific readers for epigenetic DNA modifications on cytosine”.
